Measurements from the supplement of paper PMC11732987, “Enantioselective OTUD7B fragment discovery through chemoproteomics screening and high-throughput optimisation” (Communications Chemistry, 2025).

Legend:
Assay in all cases: log2 ratio of Biotin-Ahx-Ub-VS probe labelling (fragment/DMSO); higher = less target engagement (more negative = stronger competition), active = hit call of the paper (q ≤ 0.05, log2 ratio ≤ -1)
Conditions in all cases: compound concentration: 200 uM; treatment time: 3 h
USP34 = USP34 (UniProt Q70CQ2)
Sequence of USP34 (Q70CQ2 whole entry, the tested form may be a part): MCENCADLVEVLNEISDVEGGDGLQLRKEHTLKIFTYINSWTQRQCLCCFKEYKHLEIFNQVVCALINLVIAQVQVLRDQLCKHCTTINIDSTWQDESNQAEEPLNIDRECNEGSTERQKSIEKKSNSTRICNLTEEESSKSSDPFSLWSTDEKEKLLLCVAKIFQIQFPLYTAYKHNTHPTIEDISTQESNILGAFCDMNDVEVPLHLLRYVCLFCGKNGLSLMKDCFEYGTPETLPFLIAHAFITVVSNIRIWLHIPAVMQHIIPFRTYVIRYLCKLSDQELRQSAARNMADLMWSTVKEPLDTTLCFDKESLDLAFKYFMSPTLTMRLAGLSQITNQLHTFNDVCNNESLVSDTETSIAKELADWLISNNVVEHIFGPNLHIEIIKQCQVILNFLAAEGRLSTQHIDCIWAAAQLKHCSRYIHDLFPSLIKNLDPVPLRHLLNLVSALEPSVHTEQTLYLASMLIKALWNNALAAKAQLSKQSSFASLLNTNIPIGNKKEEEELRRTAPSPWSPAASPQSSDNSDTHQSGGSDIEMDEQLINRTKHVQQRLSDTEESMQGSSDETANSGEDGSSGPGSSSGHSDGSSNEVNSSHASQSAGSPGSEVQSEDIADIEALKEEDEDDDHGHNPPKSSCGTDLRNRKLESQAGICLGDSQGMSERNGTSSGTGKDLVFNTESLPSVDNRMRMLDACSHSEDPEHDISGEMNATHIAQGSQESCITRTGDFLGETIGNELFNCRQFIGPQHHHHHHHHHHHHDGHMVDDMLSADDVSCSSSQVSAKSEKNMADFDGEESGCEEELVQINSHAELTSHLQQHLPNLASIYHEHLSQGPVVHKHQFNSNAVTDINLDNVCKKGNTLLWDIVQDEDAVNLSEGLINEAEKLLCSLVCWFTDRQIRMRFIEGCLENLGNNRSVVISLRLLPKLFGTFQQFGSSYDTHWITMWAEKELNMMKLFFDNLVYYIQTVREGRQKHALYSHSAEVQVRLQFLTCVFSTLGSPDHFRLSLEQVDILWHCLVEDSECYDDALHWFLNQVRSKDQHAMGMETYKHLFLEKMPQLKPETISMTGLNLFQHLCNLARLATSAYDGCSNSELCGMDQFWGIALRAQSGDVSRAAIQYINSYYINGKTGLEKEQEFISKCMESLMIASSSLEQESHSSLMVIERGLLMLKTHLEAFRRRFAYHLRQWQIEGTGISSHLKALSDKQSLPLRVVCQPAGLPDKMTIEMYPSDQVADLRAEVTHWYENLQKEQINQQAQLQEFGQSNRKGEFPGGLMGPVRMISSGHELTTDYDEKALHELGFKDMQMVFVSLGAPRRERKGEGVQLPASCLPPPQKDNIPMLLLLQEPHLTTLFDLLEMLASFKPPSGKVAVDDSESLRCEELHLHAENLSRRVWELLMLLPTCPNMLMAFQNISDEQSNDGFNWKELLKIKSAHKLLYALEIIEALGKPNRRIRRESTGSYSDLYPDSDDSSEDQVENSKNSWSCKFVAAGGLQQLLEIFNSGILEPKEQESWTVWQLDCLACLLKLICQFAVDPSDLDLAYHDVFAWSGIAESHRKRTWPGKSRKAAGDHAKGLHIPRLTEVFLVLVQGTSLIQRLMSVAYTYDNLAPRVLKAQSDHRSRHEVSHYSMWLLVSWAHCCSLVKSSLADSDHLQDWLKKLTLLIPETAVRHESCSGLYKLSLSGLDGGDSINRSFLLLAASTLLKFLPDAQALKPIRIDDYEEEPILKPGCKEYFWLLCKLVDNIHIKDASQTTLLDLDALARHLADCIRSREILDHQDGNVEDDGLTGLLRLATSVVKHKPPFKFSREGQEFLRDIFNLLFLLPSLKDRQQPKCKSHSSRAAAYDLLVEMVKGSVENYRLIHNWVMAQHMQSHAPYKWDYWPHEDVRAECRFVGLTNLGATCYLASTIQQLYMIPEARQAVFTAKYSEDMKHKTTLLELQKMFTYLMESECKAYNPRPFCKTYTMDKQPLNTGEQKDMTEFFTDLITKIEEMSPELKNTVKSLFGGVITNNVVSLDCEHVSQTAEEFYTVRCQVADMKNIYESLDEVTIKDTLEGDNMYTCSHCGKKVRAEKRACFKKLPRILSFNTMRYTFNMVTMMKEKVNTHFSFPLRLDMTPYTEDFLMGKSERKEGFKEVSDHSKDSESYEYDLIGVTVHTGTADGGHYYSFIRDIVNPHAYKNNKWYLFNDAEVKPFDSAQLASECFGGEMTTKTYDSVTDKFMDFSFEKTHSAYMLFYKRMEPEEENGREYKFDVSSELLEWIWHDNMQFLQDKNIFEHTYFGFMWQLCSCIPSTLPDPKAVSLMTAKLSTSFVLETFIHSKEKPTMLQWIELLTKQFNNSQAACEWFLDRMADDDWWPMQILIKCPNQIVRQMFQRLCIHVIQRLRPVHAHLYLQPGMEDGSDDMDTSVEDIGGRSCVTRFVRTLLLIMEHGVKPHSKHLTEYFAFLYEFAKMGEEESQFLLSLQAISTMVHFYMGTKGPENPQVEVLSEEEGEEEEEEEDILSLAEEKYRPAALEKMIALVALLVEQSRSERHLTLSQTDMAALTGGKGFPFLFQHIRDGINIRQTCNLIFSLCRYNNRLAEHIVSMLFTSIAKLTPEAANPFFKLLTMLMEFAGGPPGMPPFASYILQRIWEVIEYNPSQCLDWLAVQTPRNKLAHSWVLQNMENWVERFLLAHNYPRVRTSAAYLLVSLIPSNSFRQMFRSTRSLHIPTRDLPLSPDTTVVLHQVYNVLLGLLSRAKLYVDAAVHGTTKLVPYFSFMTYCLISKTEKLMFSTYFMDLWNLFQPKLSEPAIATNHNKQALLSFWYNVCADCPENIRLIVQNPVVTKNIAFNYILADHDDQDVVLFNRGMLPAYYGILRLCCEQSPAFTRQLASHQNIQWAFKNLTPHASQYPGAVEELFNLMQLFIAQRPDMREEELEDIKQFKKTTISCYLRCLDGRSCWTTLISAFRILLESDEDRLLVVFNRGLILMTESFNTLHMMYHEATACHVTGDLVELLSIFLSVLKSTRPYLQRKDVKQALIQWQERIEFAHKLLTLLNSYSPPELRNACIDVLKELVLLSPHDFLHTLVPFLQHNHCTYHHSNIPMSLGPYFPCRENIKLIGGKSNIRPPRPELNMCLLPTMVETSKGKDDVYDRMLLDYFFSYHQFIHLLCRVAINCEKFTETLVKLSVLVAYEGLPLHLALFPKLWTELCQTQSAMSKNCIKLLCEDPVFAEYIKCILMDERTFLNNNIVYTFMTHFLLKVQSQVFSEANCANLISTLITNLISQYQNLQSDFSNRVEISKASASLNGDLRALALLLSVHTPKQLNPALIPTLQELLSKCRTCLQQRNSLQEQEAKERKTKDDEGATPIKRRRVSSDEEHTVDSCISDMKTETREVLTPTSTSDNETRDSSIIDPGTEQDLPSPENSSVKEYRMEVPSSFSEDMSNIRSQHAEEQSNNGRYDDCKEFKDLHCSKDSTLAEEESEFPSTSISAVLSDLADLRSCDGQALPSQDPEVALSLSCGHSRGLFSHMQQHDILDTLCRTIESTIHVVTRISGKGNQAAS
Method in brief: (§1)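 Triplicate samples of HEK293T lysate, 495 µg each, received fragment at 200 µM or vehicle for 3 h, followed by Biotin-Ahx-Ub-VS (0.5 µM final) for 1 h. After NeutrAvidin enrichment of labelled DUBs and LysC/trypsin digestion, peptides were run by diaPASEF LC-MS/MS. The values are average log2 fragment/vehicle ratios from global-median-normalised Spectronaut label-free quantities, tested by unpaired t-test on proteins having ≥2 unique peptides.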

USP36 = molecular target: T1, USP36 (UniProt Q9P275)
T1 sequence (whole entry): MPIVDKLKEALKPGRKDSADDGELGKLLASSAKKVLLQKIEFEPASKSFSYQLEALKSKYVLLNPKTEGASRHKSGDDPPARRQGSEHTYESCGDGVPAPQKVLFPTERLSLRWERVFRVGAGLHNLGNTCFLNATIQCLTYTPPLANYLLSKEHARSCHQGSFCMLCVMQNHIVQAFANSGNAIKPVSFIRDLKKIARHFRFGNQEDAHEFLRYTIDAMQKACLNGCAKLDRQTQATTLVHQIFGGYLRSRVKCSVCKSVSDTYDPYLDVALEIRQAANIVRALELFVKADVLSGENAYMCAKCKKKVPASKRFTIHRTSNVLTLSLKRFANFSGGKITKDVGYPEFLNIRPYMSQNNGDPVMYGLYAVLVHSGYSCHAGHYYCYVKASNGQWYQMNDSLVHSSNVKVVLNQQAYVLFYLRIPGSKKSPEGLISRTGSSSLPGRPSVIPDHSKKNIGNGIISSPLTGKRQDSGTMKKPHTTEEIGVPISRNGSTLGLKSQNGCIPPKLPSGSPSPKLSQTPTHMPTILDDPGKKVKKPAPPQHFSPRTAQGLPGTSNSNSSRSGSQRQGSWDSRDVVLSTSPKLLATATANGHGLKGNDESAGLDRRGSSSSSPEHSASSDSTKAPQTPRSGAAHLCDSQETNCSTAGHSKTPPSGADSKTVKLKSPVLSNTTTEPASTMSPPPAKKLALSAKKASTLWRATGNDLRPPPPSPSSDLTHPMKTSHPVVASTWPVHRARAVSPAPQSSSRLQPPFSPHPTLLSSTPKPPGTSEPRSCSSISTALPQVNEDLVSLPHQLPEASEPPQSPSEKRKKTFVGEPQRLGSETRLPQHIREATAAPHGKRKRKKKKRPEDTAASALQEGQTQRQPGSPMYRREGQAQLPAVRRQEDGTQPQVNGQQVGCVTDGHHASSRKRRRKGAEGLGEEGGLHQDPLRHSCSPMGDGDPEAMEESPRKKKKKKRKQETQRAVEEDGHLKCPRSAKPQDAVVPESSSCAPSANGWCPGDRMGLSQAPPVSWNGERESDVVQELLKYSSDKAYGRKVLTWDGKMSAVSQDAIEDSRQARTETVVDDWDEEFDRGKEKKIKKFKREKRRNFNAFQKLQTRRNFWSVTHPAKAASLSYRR
Method in brief: as §1

USP38 = molecular target: T2, USP38 (UniProt Q8NB14)
T2 sequence (whole entry): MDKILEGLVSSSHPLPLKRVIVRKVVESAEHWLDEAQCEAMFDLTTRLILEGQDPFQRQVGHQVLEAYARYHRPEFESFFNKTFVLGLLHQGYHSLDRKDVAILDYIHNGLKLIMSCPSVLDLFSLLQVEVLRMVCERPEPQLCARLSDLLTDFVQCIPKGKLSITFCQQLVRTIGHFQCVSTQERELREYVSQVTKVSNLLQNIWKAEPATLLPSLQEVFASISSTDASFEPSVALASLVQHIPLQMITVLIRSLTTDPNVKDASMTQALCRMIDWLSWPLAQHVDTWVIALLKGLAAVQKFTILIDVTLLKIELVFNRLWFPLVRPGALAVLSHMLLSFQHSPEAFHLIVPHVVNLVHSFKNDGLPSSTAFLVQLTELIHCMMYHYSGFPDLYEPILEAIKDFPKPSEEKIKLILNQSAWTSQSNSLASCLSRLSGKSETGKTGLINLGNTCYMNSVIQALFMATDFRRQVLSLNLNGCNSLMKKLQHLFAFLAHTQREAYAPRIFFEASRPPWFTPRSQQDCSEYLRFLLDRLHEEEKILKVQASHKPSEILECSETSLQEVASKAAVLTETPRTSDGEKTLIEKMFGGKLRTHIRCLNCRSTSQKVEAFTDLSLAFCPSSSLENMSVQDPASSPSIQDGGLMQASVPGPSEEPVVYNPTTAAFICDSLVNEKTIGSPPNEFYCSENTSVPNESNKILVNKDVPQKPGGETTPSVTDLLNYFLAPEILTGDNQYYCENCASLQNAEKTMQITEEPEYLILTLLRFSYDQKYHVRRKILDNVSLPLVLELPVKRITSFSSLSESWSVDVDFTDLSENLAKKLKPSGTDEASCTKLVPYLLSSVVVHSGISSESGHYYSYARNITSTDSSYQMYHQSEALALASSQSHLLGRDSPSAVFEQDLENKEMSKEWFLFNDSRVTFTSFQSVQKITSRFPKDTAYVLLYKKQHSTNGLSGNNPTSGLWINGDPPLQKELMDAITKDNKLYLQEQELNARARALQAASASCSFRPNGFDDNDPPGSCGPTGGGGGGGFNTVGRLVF
Method in brief: as §1

USP39 = molecular target: T3, USP39 (UniProt Q53GS9)
T3 sequence (whole entry): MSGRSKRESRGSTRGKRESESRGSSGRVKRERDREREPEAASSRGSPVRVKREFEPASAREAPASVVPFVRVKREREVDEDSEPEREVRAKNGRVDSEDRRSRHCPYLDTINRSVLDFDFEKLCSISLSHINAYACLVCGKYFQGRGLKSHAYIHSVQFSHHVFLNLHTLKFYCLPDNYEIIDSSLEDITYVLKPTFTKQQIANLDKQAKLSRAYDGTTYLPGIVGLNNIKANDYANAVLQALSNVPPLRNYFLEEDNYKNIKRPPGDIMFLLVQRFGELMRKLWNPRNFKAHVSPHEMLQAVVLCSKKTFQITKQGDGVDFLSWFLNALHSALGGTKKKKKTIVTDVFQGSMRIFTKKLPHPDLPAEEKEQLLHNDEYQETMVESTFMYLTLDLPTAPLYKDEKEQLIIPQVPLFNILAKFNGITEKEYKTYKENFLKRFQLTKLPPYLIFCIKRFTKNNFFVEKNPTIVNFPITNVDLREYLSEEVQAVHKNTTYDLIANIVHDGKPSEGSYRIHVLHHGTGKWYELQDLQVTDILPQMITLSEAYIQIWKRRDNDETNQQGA
Method in brief: as §1

USP4 = molecular target: T4, USP4 (UniProt Q13107)
T4 sequence (whole entry): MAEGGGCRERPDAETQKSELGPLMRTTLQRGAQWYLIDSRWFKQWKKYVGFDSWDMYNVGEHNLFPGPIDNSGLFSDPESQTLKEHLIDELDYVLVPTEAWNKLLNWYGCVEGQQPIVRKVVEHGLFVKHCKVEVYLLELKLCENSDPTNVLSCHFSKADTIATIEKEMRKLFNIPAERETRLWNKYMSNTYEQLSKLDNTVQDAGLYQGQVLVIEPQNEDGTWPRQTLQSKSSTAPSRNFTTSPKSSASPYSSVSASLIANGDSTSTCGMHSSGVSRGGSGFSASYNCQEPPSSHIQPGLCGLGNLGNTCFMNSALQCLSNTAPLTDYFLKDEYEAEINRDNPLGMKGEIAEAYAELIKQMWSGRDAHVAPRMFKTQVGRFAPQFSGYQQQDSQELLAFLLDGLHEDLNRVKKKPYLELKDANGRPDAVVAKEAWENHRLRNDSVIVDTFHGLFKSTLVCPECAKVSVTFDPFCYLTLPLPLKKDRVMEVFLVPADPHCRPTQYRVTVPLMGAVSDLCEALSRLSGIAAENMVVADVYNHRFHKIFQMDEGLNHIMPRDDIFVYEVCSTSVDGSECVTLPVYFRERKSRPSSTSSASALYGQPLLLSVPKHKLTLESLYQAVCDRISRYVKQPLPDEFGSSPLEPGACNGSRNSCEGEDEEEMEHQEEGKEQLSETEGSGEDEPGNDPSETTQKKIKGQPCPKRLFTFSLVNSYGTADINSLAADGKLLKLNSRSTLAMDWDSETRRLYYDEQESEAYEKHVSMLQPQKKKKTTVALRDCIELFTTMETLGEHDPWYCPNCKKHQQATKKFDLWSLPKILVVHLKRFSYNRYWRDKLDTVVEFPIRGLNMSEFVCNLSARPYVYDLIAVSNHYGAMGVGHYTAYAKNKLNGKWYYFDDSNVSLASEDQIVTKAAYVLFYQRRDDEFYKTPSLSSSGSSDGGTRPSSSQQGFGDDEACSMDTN
Method in brief: as §1

Measured: log2 ratio of Biotin-Ahx-Ub-VS probe labelling

CCC1c2ccsc2CCN1C(=O)CCl (stereo not given)
inactive: USP34 -0.381 | USP36 -0.0771 | USP38 -0.204 | USP39 0.162 | USP4 -0.497
